Data reported in PubChem BioAssay (NCI).
This is part of a sample that, as a whole, favours compounds with a hit. Of some 83,000 tested, about 20% had one in any assay.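 48-hour exposure, single concentration, 96-well plates; percent growth endpoint where 0 means no net growth. Active: below 10.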 A number with no mark means an inactive call. Activity calls are given as the source filed them.

Tested on: MDA-MB-468 breast
Test: NCI-60 one-dose screen, 48 h (100 = growth as untreated, 0 = no growth, -100 = all killed)
Conditions: 10 µM unless noted

Row | SMILES | growth
1 | N#C/C(=C\c1cn(Cc2ccccc2)c2ccccc12)C(=O)Nc1ncc(Cc2ccccc2Cl)s1 | -14.7% (active)
2 | CCCCCCCC/C=C/CCCCCCCC1=NC(C)(C)CN1C(C)C | -70.1% (active)
3 | O=S(=O)(OCCOS(=O)(=O)c1ccccc1)c1ccccc1 | 95%
4 | CCc1nn2c(-c3cc(OC)c(OC)c(OC)c3)c(-c3cc(OC)c(OC)c(OC)c3)nc2s1 | 49.3%
5 | O=C(c1cccs1)c1ccccc1Cc1ccccc1 | 100%
6 | O=C(c1cccc(F)c1)n1ccc2cc(NC(=S)Nc3cccnc3)ccc21 | 91.9%
7 | Nc1ccc(S(=O)(=O)O)c2cc(S(=O)(=O)O)cc(O)c12 | 106%
8 | C/C(=C\c1ccc2ccccc2c1)[N+](=O)[O-] | -22.8% (active)
9 | COc1ccc2nc(Cl)c(/C=C3\CC(c4ccccc4)=NN(c4ccccc4)C3=O)cc2c1 | 74.9%
10 | COc1ccc2c(c1)C(C)Cc1c(ncnc1-n1cnc3cc(C)ccc31)N2C (stereo unspecified) | 7.23% (active)
11 | CC(C)(C)c1cc(Br)cc(C(C)(C)C)c1O | 110%
12 | Cc1nnc2c(Cc3ccccc3)nc3ccccc3n12 | 89.6%
13 | C=CC(=O)OC1CCC(C(C)(C)CC)CC1 (stereo unspecified) | 108%
14 | Cc1nccc2c3ccc(OCc4cn(-c5ccccc5)nn4)cc3n(CCCc3ccccc3)c12 | 49%
15 | N#Cc1c(-c2cccc(Cl)c2)cc(-c2cccc(F)c2)[nH]c1=O | 87.1%
16 | O=C(NNc1ccc(-c2ccccc2)nn1)c1ccccc1 | 103%
17 | COc1cccc(-n2cc(-c3nc(Cl)c4ccccc4n3)nn2)c1 | 117%
18 | CC1=NN(c2ccccc2)C(=O)C1C(=O)c1ccccc1 (stereo unspecified) | 83.4%
19 | COc1ccc(S(=O)(=O)n2ccc(-c3ccc4c(c3)CCC(C)(C)O4)n2)cc1OC | 28.4%
20 | CC(=O)c1cc2c(N)c(C(=O)Nc3cccc4c3OCCO4)sc2nc1C | 86.1%
21 | CCOC(=O)c1sc(-c2ccc(OS(=O)(=O)c3ccccc3[N+](=O)[O-])c(C=O)c2)nc1C | 55.4%
22 | Cc1cc2c(C(C)C)c(O)c(O)c(C=Nc3ccccc3[N+](=O)[O-])c2c(O)c1-c1c(C)cc2c(C(C)C)c(O)c(O)c(C=Nc3ccccc3[N+](=O)[O-])c2c1O | 80.5%
23 | Cc1ccc(Oc2nc3ccccc3cc2-c2nnc(Cn3c(COc4ccccc4)nc4ccccc43)o2)cc1 | 92.1%
24 | COc1ccc(C2c3sc4c(F)cccc4c3Oc3nc[nH]c(=O)c32)cc1 (stereo unspecified) | 54.6%
25 | O=C1OCC2=C1C(c1cccc(Cl)c1)c1cc3c(cc1N2CCO)OCO3 (stereo unspecified) | -10.2% (active)
26 | COc1ccc(Nc2ncccc2C(=O)NCc2cn(Cc3cccc(Oc4ccccc4)c3)nn2)c(OC)c1 | 14.8%
